The source of these data is PubChem BioAssay (NCATS).

For assay [1], the target named is Cellular tumor antigen p53 (Homo sapiens) (UniProt P04637). Description: Primary qHTS for small molecule compounds that upregulate eGFP-tagged delta133p53alpha (in N-terminal) cells. (AID 2060322).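 For activation: series mostly up to about 56 µM; 0% = DMSO vehicle and 100% = reference activator.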 Note: nearly all actives have a fitted effect of over 75% in size. Note: potency is the fitted concentration of half-maximal effect. Conditions: NCI-H358 eGFP-delta133p53alpha fluorescence, 24 h; activation: stronger effect = higher value. A digest of the protocol: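 NCI-H358 cells pre-induced 24 h with 10 ng/ml doxycycline to express N-terminal eGFP-delta133p53alpha, then dosed 24 h at 37C without doxycycline; fixed, Hoechst-stained, GFP intensity by laser scanning cytometry, normalized to DMSO (0%) and 57.5 uM 5-azacytidine (100%).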

A short description of assay [2]: qHTS for Inhibitors of the Aldehyde Dehydrogenase Family (ALDH1A2, ALDH1A3, ALDH2, ALDH3A1) (AID 2061307). For Potency: test system not described further here; potency is the fitted concentration of half-maximal effect. For activity change, negative = inhibition: % is set by controls: 0 for no effect and ±100 for the full control effect. Note: nearly all actives have a fitted effect of over 50% in size.
The target of assay [3] is Aldehyde dehydrogenase, mitochondrial (Homo sapiens) (UniProt P05091). Briefly: qHTS for Inhibitors of the Aldehyde Dehydrogenase Family (ALDH2) Primary screen (AID 2061308).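 For activity change, negative = inhibition: plate controls were vehicle for no effect and reference inhibitor for full effect.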 Note: nearly all actives have a fitted effect of over 55% in size. Note: potency is the fitted concentration of half-maximal effect.
For assay [4], the target named is Retinaldehyde dehydrogenase 3 (Homo sapiens) (UniProt P47895). Briefly: qHTS for Inhibitors of the Aldehyde Dehydrogenase Family (ALDH1A3) Confirmatory screens (AID 2061311). For activity change, negative = inhibition: % is set by controls: 0 for no effect and ±100 for the full control effect. Note: nearly all actives have a fitted effect of over 60% in size. Note: potency is the fitted concentration of half-maximal effect.
Assay [5] deals with Retinal dehydrogenase 2 (Homo sapiens) (UniProt O94788). Briefly: qHTS for Inhibitors of the Aldehyde Dehydrogenase Family (ALDH1A2) Confirmation screens (AID 2061314). Note: nearly all actives have a fitted effect of over 65% in size. Note: potency is the fitted concentration of half-maximal effect.
Assay [6] deals with Retinaldehyde dehydrogenase 3 (Homo sapiens) (UniProt P47895). Description: qHTS for Inhibitors of the Aldehyde Dehydrogenase Family (ALDH1A3) Primary screen (AID 2061315).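 For activity change, negative = inhibition: plate controls were DMSO vehicle for no effect and reference inhibitor for full effect.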 Note: potency is the fitted concentration of half-maximal effect.
The nature of assay [7]: BET inhibitor-based combinations targeting novel dependencies in MECOM-rearranged (r) AML: SET-2 cell line (AID 2202231).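 For viability: plate controls were DMSO treated cells for no effect and wells without cells for full effect.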 Note: nearly all actives have a fitted effect of over 35% in size. Note: potency is the fitted concentration of half-maximal effect. Conditions: SET-2 AML cells viability, CellTiter-Glo luminescence, 48 h; viability: stronger effect = lower value, concentration not given here. A digest of the protocol: (§1)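 AML cell lines seeded at 500 cells/well, treated with 11-point dose curves for 48 h. Viability by CellTiter-Glo luminescence, normalised to DMSO and empty wells; activity expressed as AUC and per-cell-line Z-transformed AUC.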

Assay [8] in a line: BET inhibitor-based combinations targeting novel dependencies in MECOM-rearranged (r) AML: MV-4-11 cell line (AID 2202233). Note: nearly all actives have a fitted effect of over 45% in size. Note: potency is the fitted concentration of half-maximal effect. The method, boiled down:
(§2)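 Cells at 500/well were exposed for 48 hr to MIPE v5.0 drugs as 11-point dose curves. Viability was read by CellTiter-Glo luminescence and normalized to DMSO and empty-well controls. Activity was expressed as AUC and per-cell-line Z-AUC.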

Assay [9] can be described thus: BET inhibitor-based combinations targeting novel dependencies in MECOM-rearranged (r) AML: HNT-34 cell line (AID 2202234). Note: nearly all actives have a fitted effect of over 35% in size. Note: potency is the fitted concentration of half-maximal effect. A digest of the protocol: as §2
Assay [10] in a line: BET inhibitor-based combinations targeting novel dependencies in MECOM-rearranged (r) AML: AML-191 cell line (AID 2202236; note: nearly all actives have a fitted effect of over 35% in size; note: potency is the fitted concentration of half-maximal effect). A digest of the protocol:
as §1

Assay [11] is described as follows: BET inhibitor-based combinations targeting novel dependencies in MECOM-rearranged (r) AML: AML-194 cell line (AID 2202237; note: nearly all actives have a fitted effect of over 40% in size; note: potency is the fitted concentration of half-maximal effect). The method, boiled down:
as §1

Assay [12] addresses Retinaldehyde dehydrogenase 3 (Homo sapiens) (UniProt P47895). Briefly: qHTS for Inhibitors of the Aldehyde Dehydrogenase Family (ALDH1A3) Validation screen (AID 2061312). For activity change, negative = inhibition: % is set by controls: 0 for no effect and ±100 for the full control effect. Note: nearly all actives have a fitted effect of over 45% in size. Note: potency is the fitted concentration of half-maximal effect.
For assay [13], the target named is Aldehyde dehydrogenase 1A1 (Homo sapiens) (UniProt P00352). Description: qHTS for Inhibitors of the Aldehyde Dehydrogenase Family (ALDH1A1) Confirmatory screens (AID 2061316). For activity change, negative = inhibition: % is set by controls: 0 for no effect and ±100 for the full control effect. Note: nearly all actives have a fitted effect of over 65% in size. Note: potency is the fitted concentration of half-maximal effect.
A short description of assay [14]: BET inhibitor-based combinations targeting novel dependencies in MECOM-rearranged (r) AML: OCI-AML3 cell line (AID 2202232).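 Note: series mostly up to about 46 µM; plate controls were DMSO vehicle wells for no effect and wells without cells for full effect; nearly all actives have a fitted effect of over 35% in size.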 Conditions: Potency: OCI-AML3 viability. The method, boiled down: as §1
Assay [15] can be described thus: BET inhibitor-based combinations targeting novel dependencies in MECOM-rearranged (r) AML: UCSD-AML1 cell line (AID 2202235).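 Note: series mostly up to about 46 µM; plate controls were DMSO vehicle wells for no effect and blank wells for full effect; nearly all actives have a fitted effect of over 40% in size.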 The method, boiled down: as §2

Values joined by “and” are separate entries in the source; they are usually repeats but may differ in a detail not shown here. Equal values may be shown once. Inconclusive results are not listed. Active and inactive are the calls of the source. Calls come from the whole dose curve; as a rule, active = well fitted curve in the direction sought with a large enough effect; inconclusive = small, poorly fitted or top-dose-only effect, or another doubt; inactive = no such curve, though single readings can be large; an effect the other way counts as inactive or inconclusive.

Chain of Cellular tumor antigen p53 (Homo sapiens) (P04637 whole entry, looked up): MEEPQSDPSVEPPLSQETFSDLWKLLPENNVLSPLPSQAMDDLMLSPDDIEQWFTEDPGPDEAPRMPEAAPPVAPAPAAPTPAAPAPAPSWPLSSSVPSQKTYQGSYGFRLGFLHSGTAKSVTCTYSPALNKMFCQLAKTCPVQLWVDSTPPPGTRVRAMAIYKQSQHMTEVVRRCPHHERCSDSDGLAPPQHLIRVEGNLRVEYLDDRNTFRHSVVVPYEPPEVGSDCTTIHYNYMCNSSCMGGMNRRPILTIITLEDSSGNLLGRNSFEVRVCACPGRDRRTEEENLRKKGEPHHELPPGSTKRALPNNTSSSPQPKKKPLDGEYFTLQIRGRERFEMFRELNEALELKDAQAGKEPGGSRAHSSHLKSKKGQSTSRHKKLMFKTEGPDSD

On to `COc1ccc(CNC(=O)Nc2ncc([N+](=O)[O-])s2)cc1`, for which the Potency in assay [1] is 33.8 µM (active); in [2], 3.16 µM (active); in [4], 14.2 µM (active); in [5], 12.7 µM (active); in [7], 26.3 µM (active); in [8], 18.6 µM (active). Besides, the Potency was 20.9 µM (active) in [9], 23.5 µM (active) in assay [10] and 26.3 µM (active) in [11]. The Potency result in assay [3] and in assay [6] was “inactive” in each case.

Take `OCC1OC(Oc2cc(O)cc(/C=C/c3ccc(OC4OC(CO)C(O)C(O)C4O)cc3O)c2)C(O)C(O)C1O` (stereo unspecified): in assay [1], the activation was -9.16% (inactive). Besides, the Potency was 10 µM (active) in assay [2] and 4.47 µM (active) in [6]. Besides, the Potency result in [3] was “inactive”.

As for `CC1=CCC2C(C)(CO)CCCC2(CO)C1CO` (stereo unspecified), the activation in assay [1] is -19.8% (inactive). Also, the Potency entry in [2], in [3] and in [6] was “inactive” throughout.

With `C=CC(=O)N1CCN(C(=O)CNc2cc(I)c(Cl)cc2O)CC1`, in [1], the activation was 8.59% (inactive). Also, the Potency in [2] is 2.25 µM (active); in [4], 1.79 µM (active); in assay [12], 7.08 µM (active); in [5] it was 28.3 µM (active); in assay [6], 2.82 µM (active); in [13] it was 2.83 µM (active). The Potency result in assay [3] is “inactive”.

On to `Clc1ccc2ncc(-c3cccc(NC4CNC4)n3)n2c1`, for which the activation in assay [1] was 11% (inactive). Further, the Potency entry in assay [2], in assay [3], in [4], in [6], in assay [14] and in [8] was “inactive” each time. Besides, the Potency entry in [9], in assay [10] and in [11] was “inactive” throughout. In addition, the viability in [7] was 115% (inactive).

With `O=C(O)c1cc(-c2c(-c3ccccc3)nn3ccccc23)n[nH]c1=O`, the activation in [1] was -0.333% (inactive). For the same compound, the Potency result in assay [2], in assay [3] and in assay [6] was “inactive” in each case.

As for `CC[C@@H](Nc1c(Nc2cccc(C(=O)N(C)C)c2O)c(=O)c1=O)c1cc(C(C)C)co1`, in assay [1], the activation was -2.39% (inactive). In addition, the Potency in assay [2] is 5.62 µM (active) and 7.08 µM (active). Moreover, the Potency entry in assay [3], in assay [12], in [5] and in assay [13] was “inactive” in each case.

Consider `OC[C@H]1O[C@@H](O[C@H]2[C@H](O)[C@@H](CO)O[C@@H](OCc3ccccc3)[C@@H]2O[C@@H]2OC[C@](O)(CO)[C@H]2O)[C@H](O)[C@@H](O)[C@@H]1O`, for which the activation in assay [1] was -11.5% (inactive). The Potency entry in [2] and in assay [3] was “inactive” in each case. Besides, the Potency in assay [4] is 12.3 µM (active).

Turning to `Cc1c(Cc2ccc3ccccc3n2)c2cc(F)ccc2n1CC(=O)O`, the activation in assay [1] is -10% (inactive). Besides, in assay [2], the Potency was 3.18 µM (active). In addition, the Potency entry in assay [3] and in assay [6] was “inactive” in each case.

Consider `COc1cc(C[C@H]2C(=O)OC[C@@H]2Cc2ccc(OC)c(OC)c2)ccc1O`, for which the activation in [1] is 19.6% (inactive). Moreover, the Potency in assay [2] is 0.251 µM (active). Further, the Potency result in [3] and in assay [6] was “inactive” throughout.

For `CCOC(=O)c1cnn(-c2ccc(NC(=O)C(Cl)=C(Cl)Cl)cc2)c1C(F)(F)F`, the Potency in assay [1] is 19 µM (active); in assay [2], 4.47 µM (active); in assay [3] it was 4.47 µM (active); in assay [4], 7.08 µM (active); in [5] it was 0.634 µM (active); in [13], 4 µM (active). The Potency result in [6] was “inactive”.

On to `Cc1cc(C)c2c(c1)C(N(Cc1cc(C(F)(F)F)cc(C(F)(F)F)c1)c1nnn(C)n1)CCCN2CC1CCC(C(=O)O)CC1` (stereo unspecified), for which the activation in [1] was 26.7% (inactive). Moreover, the Potency result in assay [2] and in assay [3] was “inactive” each time. The Potency in assay [12] was 2.82 µM (active); in assay [5], 20.1 µM (active).

With `O=C(O)c1ccccc1C(=O)Nc1ccc(-c2ccccc2)cc1`, in assay [1], the activation is -8.49% (inactive) and 5.67% (inactive). For the same compound, the Potency entry in [2], in assay [3], in [6], in assay [8], in assay [15] and in assay [10] was “inactive” in each case. The Potency entry in [11] is “inactive”. Besides, the activity change, negative = inhibition in assay [4] was -21.1% [at 0.0073 µM] (inactive). Besides, the Potency in assay [5] was 10.1 µM (active). For the same compound, the viability in [7] is 116% (inactive).

Take `CC(=O)N[C@@H](CC(=O)O)C(=O)N[C@@H](CCC(=O)O)C(=O)N[C@H](C(=O)N[C@@H](CC(=O)O)C(=O)Nc1ccc2c(C)cc(=O)oc2c1)C(C)C`: the Potency in [1] is 13.5 µM (active). Further, the Potency result in assay [2], in assay [3] and in assay [6] was “inactive” throughout.

Take `COC(=O)C1=COC(OC2OC(CO)C(O)C(O)C2O)C2C(COC(=O)/C=C/c3ccc(O)c(O)c3)C(O)C(O)C12` (stereo unspecified): the activation in assay [1] is -6.25% (inactive). Besides, the Potency result in [2], in assay [3], in assay [5] and in assay [13] was “inactive” in each case.

On to `NC(=Nc1ccc(CCNCc2cccc(Cl)c2)cc1)c1cccs1`, for which, in assay [1], the activation was -11.9% (inactive). The Potency result in assay [2], in [3] and in assay [6] was “inactive” each time.

Regarding `O=C(NCc1ccc(S(=O)(=O)c2cc(F)cc(F)c2)cc1)c1ccc2nccn2c1`, in [1], the activation is 17.2% (inactive). For the same compound, the Potency was 10.1 µM (active) in assay [2] and 11.3 µM (active) in assay [13]. Moreover, the Potency result in assay [3], in [12], in assay [5] and in assay [6] was “inactive” in each case.

Consider `COc1ccc2c(c1)O[C@H](O[C@@H]1O[C@H](CO)[C@@H](O)[C@H](O)[C@H]1O)C(=O)N2`, for which the activation in assay [1] is -12.5% (inactive). The Potency result in assay [2] and in assay [3] was “inactive” in each case. Also, the Potency in [4] is 13.9 µM (active); in [6], 6.31 µM (active).

Consider `O=C(C1OC1/C=C/c1ccc2c(c1)OCO2)N1CCCCC1` (stereo unspecified), for which the activation in assay [1] was -6.11% (inactive). Besides, the Potency entry in [2], in assay [3] and in [5] was “inactive” throughout.

In the case of `COc1ccc(CCO[C@@H]2O[C@H](CO[C@H]3OC[C@](O)(CO)[C@H]3O)[C@@H](OC(=O)/C=C/c3ccc(O)c(O)c3)[C@H](O[C@@H]3O[C@@H](C)[C@H](O)[C@@H](O)[C@H]3O)[C@H]2O)cc1OC`, the activation in assay [1] is 16% (inactive). Moreover, the Potency result in assay [2], in assay [3] and in [5] was “inactive” throughout.
